# From PubChem BioAssay (EPA / NIEHS)
# The source made the active and inactive calls. How the source made its calls: active means hit-call score of the fitted dose curve at least 0.9, where 1 is the maximum; inactive means score below 0.9.
# Tested on: SRY-box transcription factor 2 (SOX2) Protein Expression, Deisenroth Lab, SOX2 (gene 6657)
# Test: CCTE_Deisenroth_DEVTOX-GLR_Pluri_SOX2: CCTE's DevTox GLR-Pluri Assay Evaluation of SRY-box transcription factor 2 (SOX2) Protein Expression, Deisenroth Lab (AID 2284428)
# In short: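 SOX2 expression frequency is scored in a human pluripotent reporter line, RUES2-GLR, exposed to chemicals twice over 48 h. Imaging-based SOX2+ cell percentage is normalized as change versus 0.2% DMSO.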
Compound,outcome,AC50
COc1cc2c(Nc3ccc(Br)cc3F)ncnc2cc1OCC1CCN(C)CC1,inactive,
Cc1nc(Nc2ncc(C(=O)Nc3c(C)cccc3Cl)s2)cc(N2CCN(CCO)CC2)n1,,0.621 µM (active)
O=C1Cc2cc(CCN3CCN(c4nsc5ccccc45)CC3)c(Cl)cc2N1,,4.27 µM (active)
CNC(=O)c1cc(Oc2ccc(NC(=O)Nc3ccc(Cl)c(C(F)(F)F)c3)cc2)ccn1,,29.3 µM (active)
Cc1nc2sccn2c(=O)c1CCN1CCC(=C(c2ccc(F)cc2)c2ccc(F)cc2)CC1,,16.9 µM (active)

# Tested on: not listed separately
# Test: CCTE_Deisenroth_DEVTOX-GLR_Pluri_CellCount: Viability Assessment in CCTE's DevTox GLR-Pluri Assay Evaluation of Total Cell Counts, Deisenroth Lab (AID 2284430)
# In short: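 Cytotoxicity readout: fluorescent nuclei counts by high-content imaging, expressed as percent change relative to 0.2% DMSO. Human RUES2-GLR pluripotent line differentiated 48 h, dosed twice at 24-h intervals across 1 nM - 200 uM (10 points).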
Compound,outcome,AC50
COc1cc2c(Nc3ccc(Br)cc3F)ncnc2cc1OCC1CCN(C)CC1,inactive,
Cc1nc(Nc2ncc(C(=O)Nc3c(C)cccc3Cl)s2)cc(N2CCN(CCO)CC2)n1,,0.0132 µM (active)
O=C1Cc2cc(CCN3CCN(c4nsc5ccccc45)CC3)c(Cl)cc2N1,,4.26 µM (active)
CNC(=O)c1cc(Oc2ccc(NC(=O)Nc3ccc(Cl)c(C(F)(F)F)c3)cc2)ccn1,,184 µM (active)
Cc1nc2sccn2c(=O)c1CCN1CCC(=C(c2ccc(F)cc2)c2ccc(F)cc2)CC1,,9.92 µM (active)
